From PubChem
This is a sample that favours compounds with a hit; in the whole collection about 4% have one here.
Mtb FBA inh = Mtb fructose-bisphosphate aldolase inhibition | purified M. tuberculosis FBA, fluorescence read-out | 2.3% of 360,000 active | inhibition, % at 1 µM | P9WQA3 | AID 588726;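 further: 0% = vehicle and 100% = reference inhibitor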
Target sequence (P9WQA3 whole entry, looked up): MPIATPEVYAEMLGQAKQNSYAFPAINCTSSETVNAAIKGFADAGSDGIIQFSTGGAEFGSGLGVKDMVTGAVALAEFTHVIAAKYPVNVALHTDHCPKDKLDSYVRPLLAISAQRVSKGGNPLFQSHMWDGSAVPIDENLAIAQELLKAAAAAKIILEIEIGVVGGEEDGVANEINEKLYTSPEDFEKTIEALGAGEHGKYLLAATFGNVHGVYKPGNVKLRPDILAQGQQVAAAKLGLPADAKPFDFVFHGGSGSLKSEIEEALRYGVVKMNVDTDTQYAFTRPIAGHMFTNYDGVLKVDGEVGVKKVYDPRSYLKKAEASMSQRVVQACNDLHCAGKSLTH
CCHFV vOTU inh = CCHFV vOTU protease inhibition; 0.55% of 370,000 active; inhibition, % at 11.5 µM; Pep-AMC fluorescence; AID 651958; in the data active means inhibition above about 30%; further: 0% = vehicle wells with enzyme and 100% = no enzyme wells
MazEF act = MazEF (E. coli) toxin RNase activation | P0AE70 | FAM/BHQ RNA-DNA oligo cleavage fluorescence, 5 h | activation, % at 20 µM | 0.32% of 350,000 active | AID 504720; in the data active means activation above about 50%
Target sequence (P0AE70 whole entry, looked up): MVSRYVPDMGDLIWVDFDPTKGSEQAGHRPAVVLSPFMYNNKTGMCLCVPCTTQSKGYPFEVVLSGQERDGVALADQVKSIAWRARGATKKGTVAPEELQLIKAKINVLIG
GDH-TPI counter-1 = GDH-TPI coupled enzyme inhibition counter-screen; GDH-TPI coupled enzyme counterscreen, NADH absorbance; inhibition, % at 4.8 µM; 1.2% of 360,000 active; AID 588335; in the data active means inhibition above about 30%;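 further: 0% = DMSO wells and 100% = wells lacking the enzyme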
Mtb bLac sens = beta-lactam sensitization of Mtb H37Rv. M. tuberculosis H37Rv growth with meropenem, percent inhibition. inhibition, % at 25 µM. 0.27% of 330,000 active. AID 434955; call rule not given here;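 further: growth measured after seven days incubation then overnight dye step; 0% = bacteria only wells and 100% = bacteria with antibiotic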
Mtb FBA inh conf = confirmation of M. tuberculosis fructose-bisphosphate aldolase inhibitors; shares compounds with Mtb FBA inh; AID 651616; purified M. tuberculosis FBA, fluorescence read-out; 78% of 5,600 active; inhibition, % at 1 µM;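 further: 0% = vehicle wells and 100% = reference inhibitor wells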
GDH-TPI counter-2 = counter-screen for M. tuberculosis FBA inhibitors: GDH-TPI coupled enzyme inhibition; shares compounds with Mtb FBA inh; GDH-TPI coupled enzyme counterscreen, fluorescence; inhibition, % at 1 µM; 81% of 5,600 active; AID 652141; in the data active means inhibition above about 10%
GDH-TPI dose = counter-screen for M. tuberculosis FBA inhibitors: GDH-TPI dose response; shares compounds with Mtb FBA inh; GDH-TPI coupled enzyme assay, fluorescence, artifact counterscreen; IC50, µM; 79% of 170 active; call rule not given here
The depositor's hits bear a star; · = not tested or not shown; + = active, no number. Unless noted, no stated cut-off is given here; in the data, active means inhibition above about 27%; inactive means the rest.

SMILES | Mtb FBA inh | CCHFV vOTU inh | MazEF act | GDH-TPI counter-1 | Mtb bLac sens | Mtb FBA inh conf | GDH-TPI counter-2 | others
Cc1ccc(N2C(=O)c3ccccc3NC2c2ccccc2O)cc1 (stereo not given) | 17 | -23 | 8 | 14 | 5 | · | ·
COCCCn1c(C(=O)NC2CCCCC2C)cc2c(=O)n3cccc(C)c3nc21 (stereo not given) | 5 | -11 | 0 | -4 | 8 | · | ·
Cc1cc(F)ccc1NCC(=O)Nc1ccccc1Br | 50* | -18 | 12 | 2 | 7 | 47* | 39*
CCN(CC)CCOc1cc2c(nn1)Oc1ccccc1N2C | 56* | -51 | 5 | 27 | 2 | 164* | 154*
COC(=O)[C@]12C[C@H](CC(=O)N3CCSCC3)C(=O)N(Cc3ccc4c(c3)OCO4)C1=C[C@H](C(C)C)O[C@@H]2C1CC1 | · | -1 | · | · | · | · | ·
COc1ccc(-c2cc(C)no2)cc1S(=O)(=O)Nc1cccc(C)c1 | 2 | -11 | 9 | -10 | -5 | · | ·
CCn1c(SCC(=O)Nc2cccc3ccccc23)nnc1-c1cccs1 | · | 3 | · | · | · | · | ·
N#Cc1ccc(NC(=O)OC2CC3CC2[C@H]2CCCCN2C3)cc1 (stereo not given in full) | · | -7 | · | · | · | · | ·
CCn1c2ccccc2c2cc(NC(=O)COC(=O)c3ccc(F)cc3Cl)ccc21 | · | 4 | · | · | · | · | ·
Cc1ccc(C2Nc3ccccc3-c3nc4ccccc4n32)o1 (stereo not given) | 82* | -130 | 22 | 1 | -5 | 119* | 95*
COc1ccccc1CCNC(=O)CSc1nc2c([nH]1)c(=O)n(C)c(=O)n2C | · | 4 | · | · | · | · | ·
CCC(Oc1ccccc1)C(=O)Nc1ccc(-c2nnc(-c3ccco3)o2)cc1 (stereo not given) | 43* | 8 | 0 | 15 | 77 | -3 | -4
O=C(NC1CCCCN(Cc2cccc(C(F)(F)F)c2)C1=O)c1ccc(-c2ccccc2)cc1 (stereo not given) | · | 11 | · | · | · | · | ·
Nc1ccc2ccc(O)cc2c1 | 7 | 6 | 14 | 13 | · | · | ·
Cc1c(OCC(=O)N2CCC[C@@H]2C(=O)O)ccc2c3c(c(=O)oc12)CCC3 | 36* | 4 | 9 | 8 | 3 | 93* | 88*
O=C(c1cccc(I)c1)N1CCC(Oc2cccnc2)CC1 | · | 2 | · | · | · | · | ·
CC1=CC(=C2C(=O)c3ccccc3C2=O)C=C(C)O1 | 1 | 5 | 7 | 10 | 7 | · | ·
Cc1cc(OCC(=O)NC2CC(C)(C)NC(C)(C)C2)c2c(C)cc(=O)oc2c1 | 94* | -31 | 11 | 3 | -2 | 132* | 114*
CCOCCCNC(=S)NCCNc1nc2c(C)cccc2cc1C#N | 57* | · | -13 | 13 | 0 | 33* | 29*
Fc1cccc2sc(Nc3nc4ccccc4s3)nc12 | 32* | 4 | 5 | 16 | 68 | 193* | 134*
CCCCC(=O)Nc1cc2nn(-c3ccc(OC)cc3)nc2cc1C | 27* | 1 | -1 | -1 | 4 | 151* | 121*
CC(CCN1CCC(C(O)(c2ccccc2)c2ccccc2)CC1)Oc1cccc(Cl)c1 (stereo not given) | · | 7 | · | · | · | · | ·
O=C(NC1CCCCC1)N(CCN1CCOCC1)Cc1cc2cc3c(cc2[nH]c1=O)OCCO3 | 31* | -29 | -5 | 18 | 0 | 98* | 79*
CCOC(=O)Cn1c(-c2ccccn2)nc2ccccc21 | 35* | 4 | 1 | 10 | 36 | 91* | 79*
COc1ccc(NCc2cc(=O)oc3cc(NC(C)=O)ccc23)cc1 | 73* | -17 | 10 | 16 | 5 | 121* | 88*
C=CCOc1ccc(-c2n[nH]c(=S)o2)cc1 | 35* | -2 | -1 | 4 | 13 | 87* | 76*
